Test results: PubChem BioAssay (NCATS)
Records with an inconclusive call do not appear. Unmarked numbers belong to inactive results. Calls of active or inactive are those of the source. The call rests on the fitted dose curve; in most records, active means well fitted inhibition curve with a large enough effect in the signal ratio, with a control signal flat (not every such curve was filed as active); inconclusive means small, poorly fitted or top-dose-only effect, or effect the other way, or a change in a side signal; inactive means flat fitted curve, though single readings scatter; the % refers to the signal ratio.

Biological target: Peroxisome proliferator-activated receptor gamma (Homo sapiens) (UniProt P37231)
Sequence (P37231 whole entry, looked up): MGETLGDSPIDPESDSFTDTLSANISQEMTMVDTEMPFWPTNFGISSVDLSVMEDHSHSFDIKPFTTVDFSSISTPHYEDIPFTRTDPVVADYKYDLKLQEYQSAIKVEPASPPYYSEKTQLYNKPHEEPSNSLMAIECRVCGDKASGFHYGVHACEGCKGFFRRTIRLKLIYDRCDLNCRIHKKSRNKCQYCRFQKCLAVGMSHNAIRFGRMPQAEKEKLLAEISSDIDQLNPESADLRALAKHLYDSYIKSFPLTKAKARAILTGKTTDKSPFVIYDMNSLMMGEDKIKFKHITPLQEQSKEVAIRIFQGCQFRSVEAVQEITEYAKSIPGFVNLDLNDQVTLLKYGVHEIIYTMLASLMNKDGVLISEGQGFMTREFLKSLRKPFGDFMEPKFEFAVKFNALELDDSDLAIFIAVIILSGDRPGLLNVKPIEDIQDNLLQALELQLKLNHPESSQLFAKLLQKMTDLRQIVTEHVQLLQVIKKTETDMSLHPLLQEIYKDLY
Assay: qHTS assay for small molecule antagonists of peroxisome proliferator-activated receptor gamma signaling (AID 588537);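 further: reporter cells co-stimulated with 50 nM rosiglitazone agonist during compound treatment; % of control where 0% means no effect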
Settings: HEK293 PPARg-UAS-bla, beta-lactamase ratio, antagonist mode; series mostly up to 76.8 µM; activity, negative = inhibition: at the top concentration
Excerpt: NIH Chemical Genomics Center [NCGC]
U.S. Environmental Protection Agency [EPA]
National Institutes of Environmental Health Sciences [NIEHS]
National Toxicology Program [NTP]
The Peroxisome proliferator-activated receptors (PPARs) are lipid-activated transcription factors of the nuclear receptor superfamily with three distinct subtypes namely PPAR alpha, PPAR delta (also called PPAR beta) and PPAR gamma. All these subtypes heterodimerizes with Retinoid X receptor (RXR) and these heterodimers regulate transcription of various genes. PPAR-gamma (glitazone receptor) ligands have been used in the treatment of type 2 diabetes and dyslipidaemia. It is involved in the regulation of glucose and lipid metabolism. PPAR-gamma activates certain genes like Paraoxonase 1 which is responsible for hydrolyzing organophosphates. PPAR-gamma ligands may also be therapeutically important in the treatment of coronary artery disease, obesity and cancer and atherosclerosis.
NCGC Assay Protocol Summary
Using a beta-lactamase reporter-gene under control of Peroxisome Proliferator-Activated-gamma (PPAR-gamma) response element, a cell-based assay [GeneBLAzer PPAR-gamma-UAS-bla assay developed by Invitrogen] was used to measure PPAR-gamma ligands signaling. GeneBLAzer PPAR-gamma-UAS-bla-HEK293 cells were used with assay medium containing 1% charcoal/dextran treated FBS. The assay was performed in clear bottom black Greiner 1536-well plates. Library compounds were measured for their ability to inhibit the reporter gene activity. Compounds were screened in a titration series in 1536-well format. The fluorescence intensity (405 nm excitation, 460/530 nm emission) was measured using an EnVision plate reader. Data was normalized relative to Rosiglitazone control (50 nM, 100%), and DMSO only wells (basal, 0%). Concentration-response titration points for each compound were fitted to the Hill equation yielding concentrations of half-maximal inhibition (IC50) and maximal response (efficacy) values.
qHTS protocol for PPAR-gamma beta-lactamase assay in antagonist mode
[Step] [Parameter] [Value] [Description]
1. Reagent; 5 uL; 3000 cells/well
2. Incubation; 37 C for 6-6.5 hrs
4. Controls (GW9662, PPAR-gamma antagonist); 23 nL,
5. Agonist (Stimulator); 1uL; Rosiglitazone at 50 nM (final) concentration
6. Incubation; 37 C for 16 hrs
7. Detection reagent; 1 uL of CCF4-dye
8. Incubation; RT for 2 hrs
9. Detection; Fluorescence; Envision plate reader

Row | SMILES | activity, negative = inhibition | Potency
1 | c1ccc(B(c2ccccc2)c2ccccc2)cc1 | -10.1% | 
2 | COc1ccc(OC)c(OC)c1 | -5.28% | 
3 | CCCCCCCC/C=C\CCCCCCCCO | 12.5% | 
4 | CN=C(N)NCC1CCOC1 (stereo not given) | -0.647% | 
5 | C=CC(=O)OCC(C)OCC(C)OCC(C)OC(=O)C=C (stereo not given) | 3.6% | 
6 | CCCCCCOCCOCCO | -1.29% | 
7 | COCCOCCOCCOC | 4.98% | 
8 | COC(=O)c1ccc(CNS(C)(=O)=O)cc1S(=O)(=O)NC(=O)Nc1nc(OC)cc(OC)n1 | -8.11% | 
9 | COC(=O)C(C)Oc1ccc(Oc2ncc(C(F)(F)F)cc2Cl)cc1 (stereo not given) | 7.89% | 
10 | C=CCCCCCCCCC=O | 10.1% | 
11 | CCCCOCCOCCOC(=O)CCCCC(=O)OCCOCCOCCCC | -2.99% | 
12 | O=C(OCC1CCC2OC2C1)C1CCC2OC2C1 (stereo not given) | 13.5% | 
13 | C=C(C)C(=O)OCCC[Si](Cl)(Cl)Cl | -3.51% | 
14 | S=C(S)NCCNC(=S)S | -2.6% | 
15 | Cc1ccc2c(c1)C(=O)OC2=O | -0.145% | 
16 | c1ccc2cc3ccccc3cc2c1 | 8.43% | 
17 | Cc1ccc(C(=O)c2ccccc2)cc1 | 5.01% | 
18 | c1ccc2c(c1)Cc1ccccc1-2 | 5.06% | 
19 | C/C=C/C=C/CCCCCCCO | -1.59% | 
20 | CCCCCCC(O)CCCCCCCCCCC(=O)O (stereo not given) | -0.426% | 

Row | SMILES | activity, negative = inhibition | Potency
21 | CCCCOCCOCCO | 6.62% | 
22 | C[Si]1(C)O[Si](C)(C)O[Si](C)(C)O[Si](C)(C)O[Si](C)(C)O1 | 2.11% | 
23 | CCC(C)(C)C1CCC(O)CC1 (stereo not given) | 10.2% | 
24 | O=[N+]([O-])C(CO)(CO)CO | -3.85% | 
25 | CCCCCCCCCCCCCCCO | 8.57% | 
26 | COc1cc(Cl)c(OC)cc1N | 0.83% | 
27 | CCN(Cc1c(F)cccc1Cl)c1c([N+](=O)[O-])cc(C(F)(F)F)cc1[N+](=O)[O-] | -6.83% | 
28 | CO[Si](OC)(OC)c1ccccc1 | -5.96% | 
29 | c1ccc2cc3c(ccc4ccccc43)cc2c1 | 8.92% | 
30 | COCCO |  | inactive
31 | CCCCN(CCCC)CCCCCCN(CCCC)CCCC | 5.42% | 
32 | NC(=O)Cc1cccc2ccccc12 | 4.37% | 
33 | CCCCCCCCCCCCCCCCCC(N)=O | -11.1% | 
34 | C1=C/CC/C=C/CC/C=C/CC/1 | 9.42% | 
35 | CCc1cccc(C)c1N(C(=O)CS(=O)(=O)O)[C@@H](C)COC | 7.71% | 
36 | CS(C)=O | -0.138% [at 54 mM] | 
37 | CCCCCc1ccc(N)cc1 | 6.19% | 
38 | CCCCCCCCCCCC[N+](C)(C)C | -10.5% | 
39 | CN(C)c1nc(=O)n(C2CCC(O)CC2)c(=O)n1C (stereo not given) | 8.3% | 
40 | CC(C)(N=C=O)c1cccc(C(C)(C)N=C=O)c1 | 10.7% | 
